30 compounds from PubChem BioAssay (Tox21) can be followed below.

The target in assay [1] is Estrogen receptor (Homo sapiens) (UniProt P03372). Briefly: qHTS assay to identify small molecule antagonists of the estrogen receptor alpha (ER-alpha) signaling pathway (AID 743069; active means well fitted curve in the direction sought with a large enough effect in the signal ratio in the repeat runs, not every such curve was filed as active; the % refers to the signal ratio). The method in brief:
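Estradiol-stimulated ER-alpha-UAS-bla HEK293 cells, 18 hr compound exposure at 37C. LiveBLAzer B/G substrate, 2 hr RT, fluorescence read.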
In general terms: In qHTS, concentration-response curves come from the screen itself.

Assay [2] can be described thus: qHTS assay to identify small molecule antagonists of the estrogen receptor alpha (ER-alpha) signaling pathway - cell viability counter screen (AID 743074; calls by dose curve;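 further: HEK293 cells carrying ER-alpha-UAS-bla reporter stimulated with 17beta-estradiol; nearly all actives have a fitted effect of over 45% in size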).
Assay [3] addresses Estrogen receptor (Homo sapiens) (UniProt P03372). Description: qHTS assay to identify small molecule agonists of the estrogen receptor alpha (ER-alpha) signaling pathway (AID 743075; calls by dose curve;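 further: HEK293 GripTite cells with ER-alpha and UAS-driven beta-lactamase reporter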).
Assay [4] shares this target. Description: qHTS assay to identify small molecule agonists of the estrogen receptor alpha (ER-alpha) signaling pathway using the BG1 cell line (AID 743079). Further: nearly all actives have a fitted effect of over 20% in size. Further: potency means the concentration at half of the fitted maximal effect.
Assay [5] can be described thus: qHTS assay to identify small molecule antagonists of the estrogen receptor alpha (ER-alpha) signaling pathway using the BG1 cell line (AID 743080; calls by dose curve; further: series mostly up to about 70 µM; nearly all actives have a fitted effect of over 25% in size). An outline of the steps: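 Antagonist mode: compounds in DMSO were pinned onto BG1-Luc-4E2 cells alongside 17beta-estradiol agonist, incubated 21.5 h, and ERE-driven luciferase measured with ONE-Glo. Cytotoxicity was multiplexed using CellTiter-Fluor fluorescence.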

A short description of assay [6]: qHTS assay to identify small molecule antagonists of the estrogen receptor alpha (ER-alpha) signaling pathway using the BG1 cell line - cell viability counter screen (AID 743081).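 Further: compound given together with 17beta-estradiol as the ER stimulus; series mostly up to about 70 µM; nearly all actives have a fitted effect of over 45% in size.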
Another assay concerns the target Aromatase (Homo sapiens) (UniProt P11511). Description: qHTS assay to identify aromatase inhibitors (AID 743083). Further: series mostly up to about 70 µM; nearly all actives have a fitted effect of over 55% in size.
Assay [7] is described as follows: qHTS assay to identify aromatase inhibitors - cell viability counter screen (AID 743084).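 Further: cells stimulated with testosterone during compound exposure; nearly all actives have a fitted effect of over 55% in size.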
For assay [8], the system named is thyroid hormone receptor (rat, GH3 cells). Briefly: qHTS assay to identify small molecule agonists of the thyroid receptor (TR) signaling pathway (AID 743066; calls by dose curve).

Results filed as inconclusive are left out. Some compounds were tested as several samples or in several runs, with calls that do not always agree. Calls of active or inactive are those of the source. Unless noted, the call rests on the fitted dose curve; in most records, active means well fitted curve in the direction sought with a large enough effect in the repeat runs; inconclusive means weak or mixed curves; inactive means no such curve, though single readings can be large; an effect the other way counts as inactive or inconclusive.
On the % scale 0 is the no-effect control and ±100 the full control effect.

Sequence of Estrogen receptor (Homo sapiens) (P03372 whole entry, looked up): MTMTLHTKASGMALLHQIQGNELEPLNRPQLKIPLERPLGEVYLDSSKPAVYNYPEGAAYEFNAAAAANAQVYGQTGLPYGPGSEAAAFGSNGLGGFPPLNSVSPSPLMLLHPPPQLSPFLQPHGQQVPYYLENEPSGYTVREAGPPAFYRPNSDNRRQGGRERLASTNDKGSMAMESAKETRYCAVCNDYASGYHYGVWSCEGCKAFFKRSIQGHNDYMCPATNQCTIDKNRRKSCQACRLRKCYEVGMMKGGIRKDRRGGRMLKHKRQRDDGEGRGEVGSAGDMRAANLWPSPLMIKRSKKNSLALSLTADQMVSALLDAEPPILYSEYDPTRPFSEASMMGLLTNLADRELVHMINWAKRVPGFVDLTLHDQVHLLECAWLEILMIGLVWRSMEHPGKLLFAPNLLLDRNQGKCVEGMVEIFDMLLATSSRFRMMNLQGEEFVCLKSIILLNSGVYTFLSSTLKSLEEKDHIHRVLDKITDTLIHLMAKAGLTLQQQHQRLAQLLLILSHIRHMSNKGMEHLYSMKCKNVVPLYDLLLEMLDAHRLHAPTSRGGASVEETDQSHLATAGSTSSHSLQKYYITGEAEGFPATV
Sequence of Aromatase (Homo sapiens) (P11511 whole entry, looked up): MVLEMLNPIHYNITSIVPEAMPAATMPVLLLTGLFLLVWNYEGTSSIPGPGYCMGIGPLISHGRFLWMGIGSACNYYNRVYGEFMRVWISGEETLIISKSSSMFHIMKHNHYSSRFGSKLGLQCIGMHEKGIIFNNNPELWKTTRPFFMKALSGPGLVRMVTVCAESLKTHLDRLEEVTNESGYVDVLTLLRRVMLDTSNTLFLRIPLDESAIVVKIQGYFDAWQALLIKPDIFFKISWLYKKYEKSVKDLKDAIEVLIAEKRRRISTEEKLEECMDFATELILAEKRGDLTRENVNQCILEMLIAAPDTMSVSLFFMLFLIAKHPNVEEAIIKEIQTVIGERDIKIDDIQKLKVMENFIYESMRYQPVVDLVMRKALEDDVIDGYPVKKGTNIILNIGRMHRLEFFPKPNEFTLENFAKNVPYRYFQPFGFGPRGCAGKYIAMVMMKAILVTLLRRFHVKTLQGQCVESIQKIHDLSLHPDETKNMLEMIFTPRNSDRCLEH

For `CCCCC(CC)CCC(CC(C)C)OS(=O)(=O)O` (configuration not stated), the compound was called inactive in assay [1], in assay [6] and in assay [7]. Moreover, the Potency entry (in [2]; in assay [3]; in [5]; in the assay with Aromatase (Homo sapiens)) was “inactive” in each case. Further, the Potency in assay [4] is 8.41 µM (active) and inactive.

`CC(=O)SC[C@@H](C)C(=O)N1CCC[C@H]1C(=O)N[C@@H](Cc1ccccc1)C(=O)O`: the outcome in [1], in assay [6] and in assay [7] was inactive. In addition, the Potency entry (in [2]; in [3]; in assay [4]; in assay [5]; with Aromatase (Homo sapiens)) was “inactive” each time.

Regarding `C[C@]12C=CC(=O)C=C1[C@@H](F)C[C@@H]1[C@@H]2[C@@H](O)C[C@@]2(C)[C@H]1CC[C@]2(O)C(=O)CO`, the Potency entry (in assay [2]; in [3]; in the assay with Aromatase (Homo sapiens)) was “inactive” throughout. In addition, the call in assay [6] and in assay [7] was inactive.

As to `C=CC(=O)CC`, the Potency entry (in assay [8]; in assay [2]; in the assay with Aromatase (Homo sapiens)) was “inactive” in each case. The result in [6] and in assay [7] was inactive.

Consider `CCCCN1C(=O)c2ccccc2C1=O`, for which the outcome in assay [1], in [6] and in assay [7] was inactive. Moreover, the Potency entry (in assay [2]; in [3]; in assay [4]; in assay [5]; with Aromatase (Homo sapiens)) was “inactive” in each case.

As for `CCCCc1ccc(Cl)cc1`, the compound was called inactive in assay [1], in assay [6] and in assay [7]. The Potency result (in [2]; in [3]; in assay [4]; in assay [5]; in the assay with Aromatase (Homo sapiens)) was “inactive” each time.

On to `N=C(N)N`, for which the Potency result (in [2]; in the assay with Aromatase (Homo sapiens)) was “inactive” throughout. The compound was called inactive in [6] and in assay [7].

Turning to `CCCCCCCCC1CO1` (configuration not stated), the Potency result (in assay [8]; in assay [2]; with Aromatase (Homo sapiens)) was “inactive” throughout. For the same compound, the call in [6] and in assay [7] was inactive.

For the compound `CC(C)=CCC/C(C)=C\C#N`, the compound was classed as inactive in assay [1], in assay [6] and in assay [7]. In addition, the Potency entry (in [2]; in assay [3]; in assay [4]; in assay [5]; with Aromatase (Homo sapiens)) was “inactive” each time.

For the compound `NC(=O)CC[C@@H](N)C(=O)O`, the Potency result (in assay [8]; in assay [2]; with Aromatase (Homo sapiens)) was “inactive” each time. Further, the call in [6] and in assay [7] was inactive.

Consider `COc1cc(NS(=O)(=O)c2ccc(N)cc2)ncn1`, for which the Potency entry (in assay [8]; in assay [2]; with Aromatase (Homo sapiens)) was “inactive” throughout. The outcome in [6] and in [7] was inactive.

As to `CCN1CCN(C(=O)N[C@@H](C(=O)N[C@@H]2C(=O)N3C(C(=O)O)=C(CSc4nnnn4C)CS[C@H]23)c2ccc(O)cc2)C(=O)C1=O`, the result in [1], in assay [6] and in assay [7] was inactive. The Potency entry (in assay [2]; in [3]; in assay [4]; in [5]; in the assay with Aromatase (Homo sapiens)) was “inactive” throughout.

Consider `CC/C=C\CCOC(=O)c1ccccc1`, for which the compound was called inactive in assay [1], in assay [6] and in assay [7]. The Potency result (in assay [2]; in assay [3]; in assay [4]; in assay [5]; with Aromatase (Homo sapiens)) was “inactive” each time.

Take `BrCCOc1ccccc1`: the call in assay [1], in [6] and in assay [7] was inactive. For the same compound, the Potency entry (in assay [2]; in assay [3]; in assay [4]; in assay [5]; with Aromatase (Homo sapiens)) was “inactive” throughout.

For `C[C@H]1COc2c(C3(N)CC3)c(F)cc3c(=O)c(C(=O)O)cn1c23`, the Potency entry (in [2]; with Aromatase (Homo sapiens)) was “inactive” throughout. For the same compound, the outcome in [6] and in [7] was inactive.

Take `CC(C)(C)NCC(O)COc1cccc2c1CCC(=O)N2` (configuration not stated): the Potency result (in [2]; in the assay with Aromatase (Homo sapiens)) was “inactive” throughout. Moreover, the call in assay [6] was inactive.

Take `O=C[C@@H](O)[C@H](O)[C@H](O)CO`: the Potency result (in assay [8]; in [2]; in the assay with Aromatase (Homo sapiens)) was “inactive” throughout. Also, the compound was classed as inactive in [6] and in assay [7].

Regarding `c1cc2ccc3ccc4ccc5cccc6c(c1)c2c3c4c56`, the activation in assay [8] was 1% [at 3.63 µM] (inactive). For the same compound, the activity, negative = cytotoxicity in assay [2] is 7.3% [at 3.02 µM] (inactive). Also, the activity change, negative = cytotoxicity in assay [6] was 17.4% [at 3.79 µM] (inactive); in [7], 7.94% [at 3.79 µM] (inactive). Also, the activity, negative = inhibition with Aromatase (Homo sapiens) is -7.29% [at 3.79 µM] (inactive).

`CCCCCCCCCCCC(C)=O`: the compound was called inactive in [1], in assay [6] and in assay [7]. For the same compound, the Potency entry (in assay [2]; in assay [5]; in the assay with Aromatase (Homo sapiens)) was “inactive” in each case. In [4], the Potency was 17.2 µM (active).

As to `CC(=O)OCC(=O)[C@@]1(O)CC[C@H]2[C@@H]3CCC4=CC(=O)C=C[C@]4(C)[C@H]3[C@@H](O)C[C@@]21C`, the Potency result (in assay [2]; in the assay with Aromatase (Homo sapiens)) was “inactive” throughout. Moreover, in assay [4], the Potency is 11.9 µM (active). For the same compound, the outcome in assay [6] and in assay [7] was inactive.

Take `C=C(C)C(=O)OCCOC1CC2CC1C1C=CCC21` (configuration not stated): the Potency result (in [8]; in assay [2]; with Aromatase (Homo sapiens)) was “inactive” throughout. Besides, the compound was classed as inactive in assay [6] and in assay [7].

With `CCCC[O][Al]([O]CCCC)[O]CCCC`, the Potency result (in assay [2]; with Aromatase (Homo sapiens)) was “inactive” throughout. Also, the compound was classed as inactive in assay [6] and in [7].

`CC(C)c1cc(C(C)C)cc(C(C)C)c1`: the Potency entry (in assay [2]; in [3]; in assay [4]; in [5]; with Aromatase (Homo sapiens)) was “inactive” throughout. Besides, the result in [6] and in assay [7] was inactive.

For `CCCCNCC`, the compound was classed as inactive in [1], in [6] and in assay [7]. In addition, the Potency result (in assay [2]; in assay [3]; in assay [4]; in assay [5]; with Aromatase (Homo sapiens)) was “inactive” in each case.

`CCCCC(CC)COC(=O)CC#N` (configuration not stated): the compound was called inactive in [1], in assay [6] and in assay [7]. For the same compound, the Potency result (in [3]; in assay [4]; in [5]; with Aromatase (Homo sapiens)) was “inactive” each time.

For `CC1(C)S[C@@H]2[C@H](NC(=O)Cc3ccccc3)C(=O)N2[C@H]1C(=O)O` (tested in a mixture with another compound), the outcome in assay [1], in assay [6] and in assay [7] was inactive. Besides, the Potency result (in assay [2]; in [3]; in assay [4]; in assay [5]; with Aromatase (Homo sapiens)) was “inactive” throughout.

As to `CN1C(CCl)Nc2cc(Cl)c(S(N)(=O)=O)cc2S1(=O)=O` (configuration not stated), the outcome in assay [1], in assay [6] and in [7] was inactive. Further, the Potency result (in assay [2]; in [3]; in [4]; in assay [5]; in the assay with Aromatase (Homo sapiens)) was “inactive” each time.

Take `CC(C)OC(=O)C(C(=O)OC(C)C)=C1SC=CS1`: the Potency entry (in [8]; in [2]; with Aromatase (Homo sapiens)) was “inactive” in each case. Further, the call in assay [6] and in assay [7] was inactive.

With `CCCOc1ccc(C(=O)OCCN(CC)CC)cc1N`, the Potency entry (in assay [8]; in assay [2]; with Aromatase (Homo sapiens)) was “inactive” each time. Further, the compound was called inactive in [7].

`O=c1[nH]c(=O)c2cn[nH]c2[nH]1`: the Potency result (in [2]; with Aromatase (Homo sapiens)) was “inactive” throughout. Also, the outcome in assay [6] and in [7] was inactive.
